Bioassay records as filed in PubChem.
Nrf2 activator = activates Nrf2 signaling. AREc32 ARE-luciferase reporter (MCF7-derived line), luminescence, 24 h. Potency, µM (series often up to 46.1 µM), for inactives: at the highest dose activation, most hits filed as activators. 0.31% of 410,000 active; also: potency is read from the fitted curve at half-maximal effect; % of control where 0% means no effect; nearly all actives have a fitted effect of over 65% in size
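Reporter line AREc32 (ARE-Fluc), seeded overnight in OPTI-MEM with 5% FBS; compound pin-transferred, 24 hr at 37 deg C, 5% CO2; luminescent read-out.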
IL-2 act = activators of IL-2; IL-2 activation reporter assay, cell-based qHTS; stimulated with anti-CD3/CD4/CD28 beads; in transgenic mouse T cells; 0.065% of 360,000 active; activation, % (series mostly up to about 46 µM); in the data active = activation above about 50%; inconclusive = mostly about 30% to 49%; also: 0% is about no effect
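Using fluorescent plate cytometry, EGFP and DsRed are detected in transgenic mouse T cells stimulated 18 h at 37 degrees C with antibody-coated beads after 60 min compound pretreatment.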
ELG1 repair inh = inhibitors of ELG1-dependent DNA repair in HEK293T cells. HEK293T ELG1-luciferase reporter, luminescence, 16 h; DNA damage induced by 5-fluorouridine. Potency, µM (titrated, usually from 46.1 µM), without a hit: at the top dose activity change, negative = inhibition, usual class: inhibitors. 2.3% of 330,000 active. AID 504467; also: potency is read from the fitted curve at half-maximal effect; % is scaled to controls: 0 for no effect and ±100 for the full control effect; nearly all actives have a fitted effect of over 55% in size
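HEK293T cells expressing luciferase-tagged ELG1 (2,000/well) received 5-Fluorouridine plus compound or DMSO for 16 hr at 37 °C. Luciferase was read by ONE-Glo luminescence after 30 min at room temperature.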
BRCA1 expr act = activators of BRCA1 expression; MCF7-BRCA1-FFLuc reporter, luminescence, 48 h; response scale: scaled: vehicle 0%, 10 µM genistein 100%; Potency, µM (doses to about 46.1 µM), for inactives: at the highest dose activation, most hits filed as activators; 1.1% of 380,000 active; AID 624202; also: potency is read from the fitted curve at half-maximal effect; nearly all actives have a fitted effect of over 80% in size
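Using MCF7 cells harboring a BRCA1 firefly luciferase reporter, plated 2 h before compound pinning, the screen measured luminescence after 48 h incubation. Responses were normalized to DMSO and 10 microM genistein, then fitted for concentration-effect.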
Starred values were filed as active, the others as inactive; [ ] = dose if it differs, or a comment. An excerpt weighted towards active compounds, which were near 3.1% of everything screened. Unless noted, calls follow the shape of the dose curve; as a rule, active = well fitted curve in the direction sought with a large enough effect; inconclusive = small, poorly fitted or top-dose-only effect, or another doubt; inactive = no such curve, though single readings can be large; an effect the other way counts as inactive or inconclusive.

O=C(CSCC(=O)N1CCOCC1)Nc1nc(-c2ccccc2)cs1 was read as Nrf2 activator -0.1%, IL-2 act -0.2, ELG1 repair inh inconclusive and BRCA1 expr act 51.1%.
`COc1ccc(Nc2ncnc3scc(-c4ccc(OC)cc4)c23)cc1` gave Nrf2 activator 1.8%, IL-2 act -0.7, ELG1 repair inh 11.6µM* and BRCA1 expr act -68.5%.
`CCN1CC2=C(OC(N)=C(C#N)C2c2cccs2)/C(=C/c2cccs2)C1` (stereo unspecified) gave Nrf2 activator 15.0%, IL-2 act -0.6, ELG1 repair inh 16.4µM* and BRCA1 expr act -53.4%.
`Cn1c(=O)[nH]c(=O)c2c1nc(N1CCCCCC1)n2CCSc1nc2ccccc2o1` gave Nrf2 activator -1.1%, IL-2 act -3.3, ELG1 repair inh 11.1% and BRCA1 expr act 4.6%.
Screening CCc1ccc(C(=O)Nc2cc3c(cc2Cl)OCCCO3)cc1 returned Nrf2 activator 23.9%, IL-2 act 0.7, ELG1 repair inh inconclusive and BRCA1 expr act 80.5%.
Screening O=C(c1ccc(F)cc1)N1CCN(c2ccc(N3CCOCC3)nn2)CC1 returned Nrf2 activator -0.4%, IL-2 act -0.3, ELG1 repair inh 2.7% and BRCA1 expr act 13.3%.
For COc1ccc(NC(=O)CN2C(=O)CCn3nc(-c4cccn4C)cc32)cc1 the results were Nrf2 activator -0.3%.
`Cc1ccc(Cl)cc1N1CCN(C(=O)CN(C2CCCCC2)S(C)(=O)=O)CC1` gave Nrf2 activator -0.1%, IL-2 act 0.2, ELG1 repair inh 18.4µM* and BRCA1 expr act -34.3%.
`Cc1cccc(Nc2nc(N)c([N+](=O)[O-])c(N3CCCC(C)C3)n2)c1` (stereo unspecified) gave Nrf2 activator 4.0%, IL-2 act -0.7, ELG1 repair inh 25.9µM* and BRCA1 expr act -93.2%.
`Cc1ccccc1NC(=O)CSc1nc2ccccc2c(=O)n1C` gave Nrf2 activator -0.6%, IL-2 act -0.2, ELG1 repair inh 14.6µM* and BRCA1 expr act -42.9%.
Cc1cc(S(=O)(=O)N2CCN(Cc3noc(CCC(=O)N4CCCCC4)n3)CC2)ccc1F was read as Nrf2 activator 2.7%.
COc1ccc(NC(=O)NNC(=O)c2ccc3ccccc3c2O)c(OC)c1 was read as Nrf2 activator -2.3%, IL-2 act 1.9, ELG1 repair inh 0.4% and BRCA1 expr act 17.9%.
COc1cccc(N2CCN(S(=O)(=O)c3ccc(-c4ccno4)cc3OC)CC2)c1 was read as Nrf2 activator 2.7%.
For Cc1ncc(CO)c(/C=N/NC(=O)c2ccc(O)cc2)c1O the results were Nrf2 activator -0.2%[9.22 µM], IL-2 act 0.0, ELG1 repair inh 13.1% and BRCA1 expr act -12.5%.
Screening CC(NCCCSc1ccccc1)C(O)c1ccc(O)cc1 (stereo unspecified) returned Nrf2 activator 3.8%, IL-2 act -2.8 and BRCA1 expr act 4.1%.
For COc1c(C)cccc1C(=O)Nc1ccc(N2CCN(S(C)(=O)=O)CC2)cc1 the results were Nrf2 activator -0.1%, IL-2 act 2.1, ELG1 repair inh inconclusive and BRCA1 expr act 3.55µM*.
`Cn1c(=O)n(C)c2cc([N+](=O)[O-])c(N3CCN(S(=O)(=O)c4ccccc4)CC3)cc21` gave Nrf2 activator 3.3%, IL-2 act -0.2, ELG1 repair inh 11.6µM* and BRCA1 expr act -68.6%.
O=C(CCCCCCN1C(=O)c2ccccc2C1=O)Nc1nccs1 was read as Nrf2 activator -0.8%, IL-2 act 0.0, ELG1 repair inh 16.4µM* and BRCA1 expr act -7.1%.
`Cc1csc2nc(-c3ccc(NS(=O)(=O)c4cc(F)ccc4F)cc3)cn12` gave Nrf2 activator 0.1% and BRCA1 expr act 3.0%.
COc1cc2[nH]c(=O)n3nc(-c4ccccc4)nc3c2cc1OC was read as Nrf2 activator -0.9%, IL-2 act -0.7, ELG1 repair inh 20.6µM* and BRCA1 expr act 0.0%.
For CN(C)C(=O)c1ccc(NC(=O)c2cncc(Br)c2)cc1 the results were Nrf2 activator -0.1%, IL-2 act 2.0, ELG1 repair inh inconclusive and BRCA1 expr act 11.2µM*.
For Cc1c(C(=O)Nc2cc(S(=O)(=O)N3CCOCC3)ccc2N2CCN(C)CC2)oc2ccccc12 the results were Nrf2 activator 2.5%, IL-2 act -1.2, ELG1 repair inh 16.4µM* and BRCA1 expr act -28.3%.
For Cc1sc(NC(=O)CSC2=NCCS2)nc1-c1ccccc1 the results were Nrf2 activator 19.2%, IL-2 act -1.6, ELG1 repair inh inconclusive and BRCA1 expr act -51.2%.
For COc1cccc(N/C=C/c2onc(C)c2[N+](=O)[O-])c1 the results were Nrf2 activator 19.3%, IL-2 act 1.3, ELG1 repair inh inconclusive and BRCA1 expr act 3.98µM*.
For COc1ccc2c(CCNC(=O)/C=C/c3ccc(OC)c(OC)c3)c[nH]c2c1 the results were Nrf2 activator 0.6%, IL-2 act -0.7, ELG1 repair inh 23.1µM* and BRCA1 expr act -36.4%.
Screening Cc1cccc(NC(=O)c2sc(-n3nc(C)c(CCC(C)C)c3C)nc2C)c1 returned Nrf2 activator 0.2%.
Cc1ccc(NC(=O)c2oc3ccc(S(=O)(=O)N4CCC5(CC4)OCCO5)cc3c2C)cc1Cl was read as Nrf2 activator 0.8%.
Cc1cccc(-c2cc(C(=O)NCc3ccccn3)c3ccccc3n2)c1 was read as Nrf2 activator 5.2%, IL-2 act -0.3, ELG1 repair inh 16.4µM* and BRCA1 expr act 24.4%.
Screening CC(=O)N1CCC(C(=O)N2c3ccccc3N=C(c3ccc4c(c3)OCO4)C2C(=O)Nc2c(C)cccc2C)CC1 (stereo unspecified) returned IL-2 act -0.1.
Screening CCc1ccccc1NC(=O)CN1CCN(CC(=O)Nc2ccc3c(c2)OC2(CCCCC2)O3)CC1 returned Nrf2 activator 0.0%, IL-2 act -0.7 and BRCA1 expr act -29.6%.
For Cc1cccc(NC(=O)C(c2ccccc2)N2Cc3ccccc3C2=O)c1C (stereo unspecified) the results were Nrf2 activator -0.7%.
`O=C(Nc1nnc(-c2ccccc2SCc2ccccc2)s1)Nc1ccccc1F` gave Nrf2 activator 4.5%, IL-2 act -3.2, ELG1 repair inh 21.1% and BRCA1 expr act -50.0%.
Screening COc1ccc2nc(SCC(=O)N3CC(=O)Nc4ccccc43)c(C#N)cc2c1 returned Nrf2 activator 2.2%, IL-2 act 3.7, ELG1 repair inh 16.4µM* and BRCA1 expr act -83.9%.
Fc1ccc(CSc2ccc(-c3cccs3)nn2)cc1 was read as Nrf2 activator 1.5%, IL-2 act 5.4, ELG1 repair inh inconclusive and BRCA1 expr act 10µM*.
`CSc1cccc(NC(=O)c2sc3nc4n(c(=O)c3c2C)CCC4)c1` gave Nrf2 activator 2.0%, IL-2 act -0.5, ELG1 repair inh inconclusive and BRCA1 expr act 8.91µM*.
